Results from PubChem BioAssay (EPA / NIEHS).
Some structures have more than one record in an assay (separate samples or runs), and their calls can disagree. The source made the active and inactive calls. Rule for the calls: active = hit-call score of the fitted dose curve at least 0.9, where 1 is the maximum; inactive = score below 0.9.

Columns and labels:
[1] = target: Paired box protein Pax-6 (Homo sapiens) (UniProt P26367); assay: ATG_Pax6_CIS: Attagene CIS-FACTORIAL HepG2 Assay for human Paired Box 6 (PAX6) (AID 2282956); details: HepG2 CIS-FACTORIAL PAX6 reporter transcription, RNA readout; actives raise or lower the signal
Summary of the method: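 HepG2 cells transiently transfected with cis-promoter-driven multiplexed reporter units sensing endogenous transcription factor activity; 24 h chemical exposure. Reporter mRNA quantified by RT-PCR, 6-FAM labelling, HpaI digestion and capillary electrophoresis; bidirectional fit versus DMSO baseline.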

[2] = ATG_PXRE_CIS: Attagene CIS-FACTORIAL HepG2 Assay for human Pregnane X Receptor Element (PXRE) (AID 2282957); details: HepG2 Attagene CIS-FACTORIAL PXRE reporter, mRNA; actives raise or lower the signal
Summary of the method: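 Cells: HepG2, transiently transfected reporter units under cis promoter control. Exposure: 24 h. Detection: reporter mRNA via RT-PCR/CE fluorescence; bidirectional fitting, DMSO-referenced.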

[3] = ATG_PPRE_CIS: Attagene CIS-FACTORIAL HepG2 Assay for human Peroxisome Proliferator-activated Response Element (PPRE) (AID 2282958); details: HepG2 PPRE cis-element reporter, Attagene transcription factor profiling; actives raise or lower the signal
Summary of the method: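 Cells are first transfected transiently with the multiplexed reporter library, then dosed for 24 h. Total RNA is reverse-transcribed, amplified, fluorescently end-labeled and HpaI-cut before capillary electrophoresis; activity is fitted bidirectionally against DMSO controls.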

[4] = ATG_RORE_CIS: Attagene CIS-FACTORIAL HepG2 Assay for human RAR-related Orphan Receptor Element (RORE) (AID 2282959); details: HepG2 Attagene cis-factorial RORE reporter, mRNA; actives raise or lower the signal
Summary of the method: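 Cells were HepG2 carrying transfected cis-regulated reporter constructs, dosed for 24 hours. Total RNA was reverse-transcribed and reporter cDNA amplified, fluorescently labeled and sized by capillary electrophoresis. Activity was fitted bidirectionally relative to DMSO.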

[5] = ATG_Sox_CIS: Attagene CIS-FACTORIAL HepG2 Assay for human SRY-box transcription factor (SOX) (AID 2282960); details: HepG2 Attagene cis-factorial SOX reporter, mRNA; actives raise or lower the signal
Summary of the method: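 Transient MRTU transfection of HepG2; 24 h compound incubation; TriZol RNA, oligo(dT) RT, PCR, 6-FAM primer extension, HpaI cut, CE. Bidirectional fit, DMSO = baseline.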

[6] = ATG_SREBP_CIS: Attagene CIS-FACTORIAL HepG2 Assay for human Sterol Regulatory Element Binding (SREBP) (AID 2282962); details: HepG2 Attagene cis-factorial SREBP reporter, mRNA; actives raise or lower the signal
Summary of the method: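 HepG2 cells transiently transfected with multiplexed cis-promoter reporter units sensing endogenous transcription factors; reporter mRNA measured 24 h after dosing by RT-PCR, 6-FAM labeling, HpaI digestion and capillary electrophoresis. Bidirectional fit versus DMSO.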

[7] = target: Signal transducer and activator of transcription 3 (Homo sapiens) (UniProt P40763); assay: ATG_STAT3_CIS: Attagene CIS-FACTORIAL HepG2 Assay for human Signal Transducer and Activator of Transcription 3 (STAT3) (AID 2282963); details: HepG2, Attagene cis-factorial STAT3 reporter transcription; actives raise or lower the signal
Summary of the method: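 Values derive from bidirectional fits relative to DMSO of reporter mRNA levels, measured by RT-PCR with capillary electrophoresis, in HepG2 cells carrying transiently transfected cis-regulated reporter units and exposed 24 h.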

[8] = ATG_TA_CIS: Attagene CIS-FACTORIAL HepG2 Assay for human TA Basal Promoter (AID 2282964); details: HepG2 Attagene CIS-factorial TA basal promoter reporter; actives raise or lower the signal
Summary of the method: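 HepG2 cells transiently transfected with multiple reporter units under cis promoter elements, reporting endogenous transcription factor activity; this endpoint tracks the TA basal promoter as background control. Reporter mRNA after 24 h dosing measured by RT-PCR/capillary electrophoresis; bidirectional fits versus DMSO.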

[9] = ATG_TCF_b_cat_CIS: Attagene CIS-FACTORIAL HepG2 Assay for human T-Cell-Factor with beta-catenin (TCF/b-cat) (AID 2282965); details: HepG2 TCF/beta-catenin cis-reporter transcription, actives raise or lower the signal
Summary of the method: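 Cells of the HepG2 line carry transiently transfected reporter units whose promoters respond to endogenous factors. Twenty-four hours post-dosing, reporter mRNA induction is measured by fluorescent RT-PCR and capillary electrophoresis, with DMSO as baseline.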

[10] = target: Transcription factor Sp1 (Homo sapiens) (UniProt P08047); assay: ATG_Sp1_CIS: Attagene CIS-FACTORIAL HepG2 Assay for human Specificity Protein 1 (Sp1) (AID 2282961); details: HepG2 Sp1 cis-reporter transcription, actives raise or lower the signal
Summary of the method: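 Endogenous Sp1 activity was gauged in human liver HepG2 cells bearing transfected reporter units under a cis-regulating promoter. After 24 h dosing, reporter mRNA was quantified by RT-PCR with capillary electrophoresis, and activity fitted bidirectionally versus DMSO.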

Measured: AC50

Sequence of Transcription factor Sp1 (Homo sapiens) (P08047 whole entry, looked up): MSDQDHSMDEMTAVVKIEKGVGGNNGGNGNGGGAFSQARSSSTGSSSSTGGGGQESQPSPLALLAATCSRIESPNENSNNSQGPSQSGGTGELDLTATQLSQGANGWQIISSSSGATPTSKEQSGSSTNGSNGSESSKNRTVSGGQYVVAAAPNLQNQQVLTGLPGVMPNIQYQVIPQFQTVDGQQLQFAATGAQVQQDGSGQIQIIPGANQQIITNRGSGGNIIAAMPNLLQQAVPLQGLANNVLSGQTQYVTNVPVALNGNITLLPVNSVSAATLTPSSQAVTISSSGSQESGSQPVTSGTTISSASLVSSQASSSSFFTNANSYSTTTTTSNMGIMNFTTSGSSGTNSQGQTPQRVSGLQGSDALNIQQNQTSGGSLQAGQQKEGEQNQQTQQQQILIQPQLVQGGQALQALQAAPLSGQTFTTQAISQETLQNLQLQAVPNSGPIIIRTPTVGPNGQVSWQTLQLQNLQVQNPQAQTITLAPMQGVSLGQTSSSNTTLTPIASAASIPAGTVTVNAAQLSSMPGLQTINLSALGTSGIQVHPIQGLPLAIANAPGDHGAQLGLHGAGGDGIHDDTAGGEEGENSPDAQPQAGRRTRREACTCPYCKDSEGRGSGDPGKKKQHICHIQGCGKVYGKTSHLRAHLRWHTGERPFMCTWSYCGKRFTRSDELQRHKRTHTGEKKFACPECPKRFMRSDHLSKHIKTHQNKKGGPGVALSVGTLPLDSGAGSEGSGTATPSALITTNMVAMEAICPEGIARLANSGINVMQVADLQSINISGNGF
Sequence of Signal transducer and activator of transcription 3 (Homo sapiens) (P40763 whole entry, looked up): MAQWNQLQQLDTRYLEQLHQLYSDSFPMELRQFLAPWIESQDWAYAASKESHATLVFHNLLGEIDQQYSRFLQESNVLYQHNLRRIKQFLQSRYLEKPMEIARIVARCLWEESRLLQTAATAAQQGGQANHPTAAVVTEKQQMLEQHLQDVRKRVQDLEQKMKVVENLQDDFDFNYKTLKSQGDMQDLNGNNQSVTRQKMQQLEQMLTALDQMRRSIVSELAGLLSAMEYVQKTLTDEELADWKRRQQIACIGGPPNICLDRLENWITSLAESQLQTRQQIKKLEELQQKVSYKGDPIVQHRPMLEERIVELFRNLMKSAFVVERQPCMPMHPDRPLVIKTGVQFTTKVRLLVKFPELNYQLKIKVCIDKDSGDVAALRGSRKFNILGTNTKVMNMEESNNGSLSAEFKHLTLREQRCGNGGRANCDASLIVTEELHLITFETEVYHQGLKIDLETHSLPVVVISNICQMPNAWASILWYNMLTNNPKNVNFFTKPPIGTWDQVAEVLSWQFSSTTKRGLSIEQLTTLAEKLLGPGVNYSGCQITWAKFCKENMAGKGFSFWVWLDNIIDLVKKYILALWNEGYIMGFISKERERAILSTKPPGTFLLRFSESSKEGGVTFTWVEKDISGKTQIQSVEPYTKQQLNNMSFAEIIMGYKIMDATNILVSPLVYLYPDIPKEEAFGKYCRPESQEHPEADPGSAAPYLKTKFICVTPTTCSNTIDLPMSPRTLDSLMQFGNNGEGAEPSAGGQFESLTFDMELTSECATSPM
Sequence of Paired box protein Pax-6 (Homo sapiens) (P26367 whole entry, looked up): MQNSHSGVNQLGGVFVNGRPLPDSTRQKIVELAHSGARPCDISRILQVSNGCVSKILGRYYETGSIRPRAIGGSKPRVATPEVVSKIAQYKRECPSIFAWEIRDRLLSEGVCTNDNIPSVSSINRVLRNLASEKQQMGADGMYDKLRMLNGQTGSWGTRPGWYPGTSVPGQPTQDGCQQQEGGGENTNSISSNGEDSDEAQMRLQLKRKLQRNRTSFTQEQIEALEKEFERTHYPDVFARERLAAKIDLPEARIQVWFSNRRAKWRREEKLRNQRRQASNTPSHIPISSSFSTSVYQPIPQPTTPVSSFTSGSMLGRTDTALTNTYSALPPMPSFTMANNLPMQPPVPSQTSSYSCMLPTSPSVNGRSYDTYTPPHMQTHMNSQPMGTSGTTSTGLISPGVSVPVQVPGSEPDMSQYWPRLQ

CCCCCCCC(=O)OC
inactive: [1] | [2] | [3] | [4] | [5] | [6] | [7] | [8] | [9]

CC(=O)S[C@H](C(=O)N[C@H]1Cc2ccccc2[C@H]2CCC[C@@H](C(=O)O)N2C1=O)C(C)C
active: [2] 40.9 µM
inactive: [1] | [4] | [5] | [10] | [6] | [7] | [8] | [9]

CCOCCOCCO
inactive: [1] | [3] | [4] | [5] | [10] | [6] | [7] | [8] | [9]

O=Cc1ccccc1C=O
inactive: [1] | [3] | [4] | [5] | [10] | [6] | [7] | [8] | [9]

CC(=O)OCC(COC(C)=O)OC(C)=O
inactive: [1] | [2] | [3] | [4] | [5] | [6] | [7] | [8] | [9]

CC(C)c1cccc(C(C)C)c1
inactive: [1] | [3] | [4] | [5] | [10] | [6] | [7] | [8] | [9]

O=C(O)c1[nH]n(-c2ccc(S(=O)(=O)O)cc2)c(=O)c1N=Nc1ccc(S(=O)(=O)O)cc1
inactive: [1] | [3] | [4] | [5] | [10] | [6] | [7] | [8] | [9]

Cc1cc(SC2=C(O)C[C@@](CCc3ccc(N)cc3)(C(C)C)OC2=O)c(C(C)(C)C)cc1CO
active: [3] 57.6 µM | [10] 29.1 µM
inactive: [1] | [4] | [5] | [6] | [7] | [8] | [9]

O=C(NS(=O)(=O)/C=C/c1cccs1)c1ccc(F)cc1Br
inactive: [1] | [3] | [4] | [5] | [10] | [6] | [7] | [8]
active: [9] 11.4 µM

Cc1ccc(C(C)(C)C)c(O)c1
active: [1] 152 µM | [2] 25 µM | [5] 154 µM | [6] 161 µM | [9] 161 µM
inactive: [4] | [7] | [8]

O=[Si]=O
inactive: [1] | [2] | [3] | [4] | [5] | [6] | [7] | [8] | [9]

CC(=O)[C@@]1(O)CC[C@H]2[C@@H]3CCC4=CC(=O)CC[C@]4(C)[C@H]3CC[C@@]21C
active: [6] 11.1 µM
inactive: [1] | [2] | [4] | [5] | [10] | [6] | [7] | [8] | [9]

CC(C)(O)c1ccc(CNC(=O)c2cccnc2Oc2ccc(F)cc2)cc1
active: [2] 7.12 µM | [6] 44.6 µM
inactive: [1] | [4] | [5] | [10] | [7] | [8] | [9]

CCC(C)N(C)C(=O)c1cc2ccccc2c(-c2ccccc2Cl)n1 (centres undefined)
inactive: [5] | [10] | [6] | [7]
active: [1] 63 µM | [3] 106 µM | [4] 46.9 µM | [8] 44.3 µM | [9] 41.7 µM

CCCCCCCCCCCCCCCCO
inactive: [1] | [2] | [3] | [4] | [5] | [6] | [7] | [8]
active: [9] 159 µM

CCCC(=O)O
inactive: [1] | [3] | [4] | [5] | [10] | [6] | [7] | [8] | [9]

O=C1OC(c2ccc(O)cc2)(c2ccc(O)cc2)c2ccccc21
inactive: [2] | [5] | [7]
active: [1] 36.6 µM | [4] 26.7 µM | [10] 41.2 µM | [6] 27.6 µM | [8] 27.7 µM | [9] 27.5 µM

O=C1O[C@H]([C@H](O)CO)C(O)=C1O
inactive: [1] | [3] | [4] | [5] | [10] | [6] | [7] | [8] | [9]

COc1ccc(C(=O)Nc2nc3ccccc3c(NCc3ccccc3)c2C#N)cc1
active: [3] 1.68 µM | [6] 4.43 µM
inactive: [1] | [4] | [5] | [7] | [8] | [9]

CC(=O)CC(c1ccccc1)c1c(O)c2ccccc2oc1=O (centres undefined)
inactive: [1] | [4] | [5] | [10] | [6] | [7] | [8] | [9]

Oc1ccccc1O
inactive: [1] | [3] | [5] | [6] | [7] | [8] | [9]
active: [4] 23.2 µM

Oc1ccc(O)cc1
active: [3] 62.5 µM
inactive: [1] | [4] | [5] | [6] | [7] | [8] | [9]
